Shown are actives, neighbours in structure and some others; about 3.8% of the full set was active somewhere.
Nrf2 block – Nrf2 qHTS screen for inhibitors; A549 ARE-Fluc reporter, luciferase luminescence, 18-24 h; Potency, µM (doses to about 46 µM), for the others: at the highest dose activity change, negative = inhibition, hits mostly inhibitors; 360,000 tested, 2.1% active; AID 504444, 2011; further: on the % scale 0 is the no-effect control and ±100 the full control effect; nearly all actives have a fitted effect of over 60% in size
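A549 ARE_Fluc cells, 5000/well, 5% FBS OPTI-MEM; compounds in dose-response, 18-24 h at 37 °C/5% CO2; CellTiter-Fluor viability read (Ex 405/Em 525), then BugLite luciferase luminescence = Nrf2 activity.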
ATXN viability – Viability Counterscreen for Primary qHTS for Inhibitors of ATXN expression. 400,000 tested, 0.49% active. Potency, µM (series often up to 56.7 µM), actives largely listed as cytotoxic. AID 651635, 2014. S2 cells (HEK-293 line with an ATXN2-luciferase reporter) viability, CellTiter-Fluor protease fluorescence, 24 h; further: nearly all actives have a fitted effect of over 40% in size
A549 tox – Nrf2 qHTS screen for inhibitors: counterscreen for cytotoxicity. A549 ARE-Fluc cells, CellTiter-Fluor viability, 18-24 h. Potency, µM (highest dose often 46 µM), for the others: at the top dose activity change, negative = cytotoxicity, hits mostly inhibitors. AID 504648, 2011. 390,000 tested, 0.16% active; further: on the % scale 0 is the no-effect control and ±100 the full control effect
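Cytotoxicity counterscreen: CellTiter-Fluor fluorescence was measured in A549 ARE_Fluc cells after 18-24 h of compound exposure in a concentration series. The subsequent BugLite luminescent read reports ARE-luciferase activity.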
ATXN2 expr inh – Primary qHTS for Inhibitors of ATXN expression. Potency, µM (series often up to 57 µM), inactives show at the top dose activity change, negative = inhibition, hits mostly inhibitors. 360,000 tested, 0.72% active. HEK-293 ATXN2-luciferase reporter, luminescence, 24 h. AID 1745845, 2022; further: on the % scale 0 is the no-effect control and ±100 the full control effect; nearly all actives have a fitted effect of over 55% in size
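ATXN2-luciferase reporter cells (luciferase flanked by upstream and downstream ATXN2 gene portions) were treated 24 h at 37 °C with compounds at up to 57 uM. SteadyGlo luminescence gave expression; GF-AFC fluorescence gave viability.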
HepG2 viability – qHTS for Inhibitors of TGF-b: Cytotox Counterscreen | HepG2 CAGA-GFP viability, ATP luminescence, 18 h | Potency, µM (highest dose often 46.1 µM), without a hit: top-dose activity change, negative = cytotoxicity, actives largely listed as cytotoxic | 410,000 tested, 0.76% active | AID 588856, 2011
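HepG2 CAGA-GFP cells (1000/well, DMEM with 1% FBS) received compound, then TGF-beta at 500 pg/mL final, and were incubated 18 hours at 37 degrees C. Viability was read by CellTiter-Glo luminescence. Media-only wells were set as complete cell-killing and DMSO as no toxicity.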
TGFb SMAD3 inh – qHTS for Inhibitors of TGF-b | HepG2 CAGA-GFP TGF-b/SMAD3 reporter, GFP fluorescence, 18 h; TGF-beta stimulated, 500 pg/mL final | Potency, µM (doses to about 46.1 µM), for inactives: at the top dose activity, negative = inhibition, usual class: inhibitors | 410,000 tested, 1.2% active | AID 588855, 2011; further: on the % scale 0 is the no-effect control and ±100 the full control effect; nearly all actives have a fitted effect of over 65% in size
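Per well, imaged GFP fluorescence of HEPG2 CAGA-GFP cells gives the signal; cells get compound, then TGF-beta (500 pg/mL final), 18 h at 37 degrees C; %Activity versus -TGF-beta and +DMSO controls.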
* = called active by the depositor; i = inactive; ? = inconclusive; . = not tested or not shown; ! = a repeat was not active; [ ] = another dose, or the depositor's remark. The call rests on the fitted dose curve; in most records, active means well fitted curve in the direction sought with a large enough effect; inconclusive means small, poorly fitted or top-dose-only effect, or another doubt; inactive means no such curve, though single readings can be large; an effect the other way counts as inactive or inconclusive. Potency means the concentration at half of the fitted maximal effect.

SMILES	Nrf2 block	ATXN viability	A549 tox	ATXN2 expr inh	HepG2 viability	TGFb SMAD3 inh
Cc1nc2cc(NS(=O)(=O)c3c(C)c(C)cc(C)c3C)ccc2s1	11µM*	?	?	-11%	-37%	?
CCOC(=O)C1=C(c2ccccc2)NC(SC)=C(C#N)C1c1ccco1 (stereo unspecified)	?	i	-13%[1.84 µM]	-3%	-8%	-24%
COc1ccccc1N1CCN(C2=Nc3cccc4cccc2c34)CC1	?	?	?	29%[11.3 µM]	-20%	-14%
COC(=O)Cn1c(=NC(=O)c2ccc3c(c2)OCCO3)sc2ccccc21	.	.	11%	.	5%	3%
O=C(Nc1ccccc1)c1cccc(NC(=O)c2ccco2)c1	?	i	-7%	-3%	-7%	13%
CCOc1ccc(OCc2cccc(C(=O)Nc3ccc(CN4CCCCC4)cc3)c2)cc1	?	?	11%	?	10µM*	0%
CC(=O)Nc1ccc(Br)c(Cl)c1	0%	i	-2%	-6%	-15%	7%
O=C(NNC(=O)c1sc2cccc(Cl)c2c1Cl)NC1CCCCC1	9.2µM*	i	-12%	-1%	-27%	17%
CC1CN(S(=O)(=O)c2ccc(Cl)c(C(F)(F)F)c2)CC(C)O1 (stereo unspecified)	.	i	4%	-12%	2%	0%
Cc1nn(-c2ccccc2)c(Cl)c1C(=O)NNC(=O)c1ccccc1O	-26%	i	-24%	?	-18%	-16%
S=C(Nc1ccc(Cl)c(Cl)c1)NC1CCN(Cc2ccccc2)CC1	?	.	?	?	11µM*	?
C[C@@H]1CN([C@H](C)CO)C(=O)CCCn2nncc2CO[C@@H]1CN(C)S(=O)(=O)c1cn(C)cn1	.	i	.	-10%	11µM*	-22%
Cc1sc(NC(=O)Cc2ccc3c(c2)OCO3)nc1-c1ccc2c(c1)CCN2C(=O)c1cccc(F)c1	7.3µM*	i	11%	-19%	10%	3%
Cc1ccc(NC(=O)c2cc(S(=O)(=O)N3CCCCC3)cs2)cc1	8.2µM*	i	-7%	?	-21%	-28%
N#Cc1nc(Nc2cccc([N+](=O)[O-])c2)nc(NC2CCCC2)n1	16%	.	-2%	.	.	.
CC(C)CNc1nc2c(c(=O)n(C)c(=O)n2C)n1Cc1cccc(Br)c1	.	i	-1%	1%	0%	3%
CC(NC(=O)c1cc2c(s1)CS(=O)(=O)C2)c1ccccc1 (stereo unspecified)	3%	i	-11%	.	-11%	1%
CN(C)C(=O)OCc1c(-c2ccccc2)ncc2ccccc12	-29%	i	1%	-18%	-10%	?
CCOC(=O)c1c(C)oc2c(F)c(F)c(F)c(F)c2c1=O	-7%	?	?	32µM*	-6%	-25%
C=CC[C@@H](Cc1ccc(F)cc1)C(=O)OC[C@H]1CCCN1C(=O)[C@H](CC=C)CC(=O)N[C@H](CO)Cc1ccccc1	23µM*	?	?	-24%	-33%	?
CCCC(=O)NC(c1ccc2c(c1)OCO2)c1cc(Cl)c2cccnc2c1O (stereo unspecified)	?	i	-1%	8.9µM*	-7%	?
